Screens from PubChem BioAssay.
CYP2C19 inhib – human CYP2C19 inhibition; P33261; CYP2C19 Supersomes, luciferin-H EGE luminescence, 30 min; inhibition, % at 5 µM; 21% of 96,000 active; AID 778;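 active means CYP2C19 inhibition above a set limit at 5 µM in the primary screen, cut at about 50% in these data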
Target sequence (P33261 whole entry, looked up): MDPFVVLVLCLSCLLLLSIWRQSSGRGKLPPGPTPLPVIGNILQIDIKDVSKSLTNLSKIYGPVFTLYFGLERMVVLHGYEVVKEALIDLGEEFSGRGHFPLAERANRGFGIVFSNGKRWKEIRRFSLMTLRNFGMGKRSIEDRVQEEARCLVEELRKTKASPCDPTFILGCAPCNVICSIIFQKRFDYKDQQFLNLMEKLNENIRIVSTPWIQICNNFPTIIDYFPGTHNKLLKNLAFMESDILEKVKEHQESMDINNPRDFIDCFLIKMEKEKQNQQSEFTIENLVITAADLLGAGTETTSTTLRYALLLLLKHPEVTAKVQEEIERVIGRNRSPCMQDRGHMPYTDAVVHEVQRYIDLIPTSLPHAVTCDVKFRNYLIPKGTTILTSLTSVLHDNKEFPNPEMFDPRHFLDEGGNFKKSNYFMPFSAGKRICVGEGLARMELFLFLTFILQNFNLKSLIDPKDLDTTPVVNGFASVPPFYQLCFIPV
CYP2C9 activ – increases human cytochrome P450 2C9 activity. recombinant CYP2C9, luciferin-H conversion, luminescence; active compounds read high; factor 1 = untreated enzyme, 0 = blocked. 1.4% of 96,000 active. activation factor at 5 µM. P11712. AID 1024;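 active means activation factor of 2 or more for CYP2C9 at a 5 µM dose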
CYP2C9 inh – inhibitors of human CYP2C9; P11712; CYP2C9 Supersomes, luciferin-H conversion, luminescence; inhibition, % at 5 µM; 20% of 96,000 active;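 active means blocking of liver enzyme CYP2C9 beyond about 50% at 5 µM, limit read from the data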
Pyk2 oligo antag – antagonists of human Pyk2 oligomerization; Q14289; Q293 cells, Pyk2 FERM NanoBiT luminescence; active compounds read low; z-score (the deposit names both 25 µM and 10 µM); 0.83% of 99,000 active; AID 1347419;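 active means Z-score of -3 or lower, scaled per plate to the spread of control and sample wells; inactive means z-score above -3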;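 further: negative z-score means lost luminescence so less FERM oligomerization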
CYP2C19 act – cytochrome P450 2C19 (human) activation; 96,000 tested, under 10 active; activation factor at 5 µM; recombinant CYP2C19, luciferin-H EGE luminescence; active compounds read high; 0 = fully inhibited enzyme, 1 = untreated enzyme; P33261; AID 1025;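 active means activation factor of at least 2 at 5 µM in the primary screen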
A number is an active result; n = inactive; x = not tested or not shown. This is a sample that favours compounds with a hit; in the whole collection about 28% have one here.

SMILES	CYP2C19 inhib	CYP2C9 activ	CYP2C9 inh	Pyk2 oligo antag	CYP2C19 act
CCOC(=O)N1CCC(N(C(=O)Nc2ccc(Cl)c(Cl)c2)C(C)CC)CC1 (stereo not drawn)	89	n	84	n	n
Cc1nc(CCN2C(=O)c3ccccc3C2=O)n[nH]1	n	n	n	n	n
CCN(Cc1ccccc1)S(=O)(=O)c1ccc(S(=O)(=O)N(Cc2ccccn2)Cc2ccco2)cc1	n	n	n	n	n
CCCNC(=O)c1ccc(CNc2c(N3CCC(C(=O)OCC)CC3)c(=O)c2=O)cc1	n	n	n	n	n
O=C(CC1CCCC1)Nc1ccc2c(c1)CCC2	66	n	n	n	n
Cc1cc(C)cc(N2C(=O)C3C4C=CC(C4)C3C2=O)c1 (stereo not drawn)	62.7	n	n	n	n
CCc1nc(SCC(=O)Nc2cc(C)on2)c2c(=O)n(C)c(=O)n(C)c2n1	n	n	n	x	n
c1ccc(-c2oc3ncnc(NCCCN4CCOCC4)c3c2-c2ccccc2)cc1	90	n	94	n	n
COC(=O)c1cc2ccsc2n1Cc1cc(=O)n2ccccc2n1	53	n	92	n	n
Cc1nc2cc(CC(=O)O)ccc2o1	n	n	n	n	n
O=C(CCCCn1c(=O)[nH]c2ccsc2c1=O)NCc1ccc2c(c1)OCO2	n	n	60	x	n
CCN(CC)c1ncnc2c1ncn2Cc1c(Cl)cccc1Cl	x	x	x	-3.06	x
Cc1nn(Cc2ccc(C(=O)Nc3nc4c(C)cccc4s3)o2)c(C)c1Br	n	n	n	n	n
Cc1occc1C(=O)NCCCCc1ccccc1	n	n	n	n	n
Cc1ccc(C)c(NS(=O)(=O)c2ccc(OCC(=O)NCc3ccco3)cc2)c1	n	n	n	n	n
CC(O)CNCc1cccc2ccccc12 (stereo not drawn)	x	x	x	n	x
CC1CCc2c(sc(NC(=O)C(=O)NCc3ccco3)c2C#N)C1 (stereo not drawn)	n	n	68	n	n
COC(=O)C1Sc2[nH]c(=O)sc2C2c3ccccc3OC(=O)C12 (stereo not drawn)	n	n	n	n	n
Cc1cc(C(=O)O)c(CCCN)s1	n	n	n	n	n
Clc1ccc2nc(CN3CCCc4ccccc43)cn2c1	88	n	93	n	n
COc1cccc(S(=O)(=O)NCc2ccc(C(=O)NCc3ccco3)cc2)c1	n	n	n	n	n
Cc1cc2ncn(C3CC(=O)N(Cc4ccccc4)C3=O)c2cc1C (stereo not drawn)	n	n	n	n	n
O=C1Nc2ccc(Br)cc2C1(O)Cc1ccncc1 (stereo not drawn)	56	n	83	n	n
S=C(Nc1ccccc1)N1N=CCC1c1ccccc1 (stereo not drawn)	66	n	n	n	n
COc1ccc(C2C(C#N)=C(N)Oc3cc(O)ccc32)cc1OC (stereo not drawn)	n	n	n	n	n
SMILES	CYP2C19 inhib	CYP2C9 activ	CYP2C9 inh	Pyk2 oligo antag	CYP2C19 act
O=[N+]([O-])c1cc(S(=O)(=O)c2ccc(N3CCCCC3)c([N+](=O)[O-])c2)ccc1N1CCCCC1	x	x	x	n	x
CCCCOC(=O)C1CCCC(C(=O)OCCCC)N1 (stereo not drawn)	n	n	n	n	n
O=C(OCc1nnc(-c2ccccc2)o1)c1ccc(S(=O)(=O)NCc2ccco2)cc1	n	n	69.7	n	n
O=C(Nc1ccc2c(c1)OCCO2)c1ccc(S(=O)(=O)N2CCCCC2)cc1	n	n	70	n	n
c1ccc(SCCc2ccncc2)cc1	95	n	81	n	n
O=C(Nc1ccc(Cl)c(Cl)c1)OCCNC(=O)c1cccc(Cl)c1	n	n	n	n	n
O=C(NCC(F)(F)F)Nc1ccccn1	n	n	n	n	n
Cc1ccc(N(c2ncnc(N)c2[N+](=O)[O-])C2CCCCC2)cc1	n	n	n	n	n
N#CC1=C(N)Oc2cc(O)ccc2C1c1ccccc1 (stereo not drawn)	65	n	77	n	n
CN(C)c1ccc(C(=O)c2ccccc2C(=O)O)c(O)c1	n	n	n	n	n
COc1cc(CC(=O)OCC(=O)Nc2ncc(Cl)cc2Cl)cc(OC)c1OC	67.0	n	n	n	n
C=CCn1c(SCc2nc3ccccc3[nH]2)nnc1-c1ccccn1	97.3	n	n	n	n
CCOC(=O)c1cnn(CCOC(=O)c2cccs2)c1NC(=O)c1cccs1	75	n	86	n	n
O=C(NCC(=O)N1CCCC1)c1cccs1	n	n	n	n	n
c1ccc(CC2CCN(Cc3nc(-c4ccccc4)no3)CC2)cc1	n	n	n	n	n
COc1ccc(S(=O)(=O)NCc2ccco2)c2ccccc12	n	2	n	n	n
COc1ccc(CCC(=O)Nc2cc(Cl)ccc2N2CCN(C)CC2)cc1	n	n	n	x	n
COc1ccc2cc(CCNC(=O)c3c(-c4ccccc4Cl)noc3C)c(=O)[nH]c2c1	n	n	67.0	x	n
CC(C)NC(=O)c1onc(CSc2ccc(F)cc2)c1C(=O)O	n	n	n	x	n
CCNC(=O)CSc1nc2ccccc2c(=O)n1CCCOC(C)C	76	n	62	n	n
O=C(OCc1nnc(-c2ccccc2)o1)c1cc(S(=O)(=O)N2CCOCC2)c(Cl)cc1Cl	n	n	n	n	n
Cc1ccc(-n2nnc3c(=O)n(CC(=O)N4CCC(C)CC4)cnc32)cc1	n	n	n	n	n
CSCCC(NC(=O)OC(C)(C)C)C(=O)Oc1ccc2c(=O)c(-c3ccc4c(c3)OCCO4)coc2c1 (stereo not drawn)	n	n	n	n	n
CCCCOP(=O)(OCCCC)C1(NS(=O)(=O)c2ccccc2)C=CC(=O)c2ccccc21 (stereo not drawn)	n	n	60.4	n	n
CCOc1cc(C2C(C#N)=C(N)OC(C)=C2C(C)=O)cc(Br)c1O (stereo not drawn)	n	n	90	n	n
SMILES	CYP2C19 inhib	CYP2C9 activ	CYP2C9 inh	Pyk2 oligo antag	CYP2C19 act
CCn1c(C)nc2cc(S(=O)(=O)C(F)(F)C(F)C(F)(F)F)ccc21 (stereo not drawn)	n	n	n	n	n
Cc1cccc(NS(=O)(=O)c2cc(C(=O)NCCC3=CCCCC3)ccc2Cl)c1	n	n	67.5	n	n
CCOC(=O)C1Cc2c([nH]c3ccccc23)CN1 (stereo not drawn)	56	n	n	n	n
O=S(=O)(c1ccccc1)N1N=C(c2cccs2)CC1c1ccc(Br)cc1 (stereo not drawn)	n	n	52.1	n	n
Cc1cc(C)c(S(=O)(=O)NCc2ccc3c(c2)cc(C)n3C)c(C)c1	n	n	n	x	n
Cc1ccc(Nc2ccc(-n3ccnc3)nn2)cc1C	100.1	n	98.8	n	n
CCOC(=O)c1c(C#N)c(SCC(=O)Nc2ccc(OC)cc2)nc2c1CN(CC)CC2	52	n	98	n	n
CCc1ccc(Nc2nnc(SCc3cc(=O)n4ccsc4n3)s2)cc1	n	n	n	n	n
CN(CP(=O)(O)CCc1ccccc1)S(C)(=O)=O	n	n	n	n	n
COc1ccc(C(=O)n2c(SC)nc3cc4c(cc32)OCCO4)cc1	n	n	54	n	n
CCOC(=O)N1CCN(S(=O)(=O)c2ccc3c(c2)OCC(=O)N3)CC1	n	n	n	n	n
CCOc1ccc(NC(=O)c2cccc3c2C(=O)N(Cc2cccnc2)C3)cc1	n	n	77.0	n	n
CC(C)CC(=O)CN1C(=O)C2(OCCO2)c2ccccc21	n	n	n	n	n
CCCC1(C(=O)OCC)NC(c2ccc(N(C)C)cc2)C2C(=O)N(c3ccc(OCC)cc3)C(=O)C21 (stereo not drawn)	73.5	n	n	n	n
O=c1c(Cc2ccc(F)cc2)c(O)ccn1Cc1cccc(Cl)c1	n	n	n	n	n
